Laboratory results as given in PubChem BioAssay AID1619 (SRMLSC, 2009).
In all, about 220,000 compounds went through this assay and about 830 (0.38%) were called active. Only a sample is shown. Potency and affinity values are given separately. A number with no mark means an inactive call.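 The calls were made as follows: active = compound inhibiting the enzyme by more than half at any dose during confirmatory dose-response retesting; inconclusive = strong single-dose inhibitors picked by rank but not retested; inactive = the rest.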

Molecular target: Leucine aminopeptidase (Plasmodium falciparum (isolate 3D7)) (UniProt Q8IL11)
Test: P. falciparum M17LAP inhibitors, primary screen, biochemical, fluorogenic H-Leu-NHMec substrate, 1536-well (AID 1619);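 also: plate controls were full reaction with DMSO carrier for no effect and no enzyme background for full effect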
Conditions: recombinant M17LAP, H-Leu-NHMec fluorogenic kinetic assay; at 30 µM; hits give high values

Leucine aminopeptidase (Plasmodium falciparum (isolate 3D7)), sequence (Q8IL11 whole entry, looked up): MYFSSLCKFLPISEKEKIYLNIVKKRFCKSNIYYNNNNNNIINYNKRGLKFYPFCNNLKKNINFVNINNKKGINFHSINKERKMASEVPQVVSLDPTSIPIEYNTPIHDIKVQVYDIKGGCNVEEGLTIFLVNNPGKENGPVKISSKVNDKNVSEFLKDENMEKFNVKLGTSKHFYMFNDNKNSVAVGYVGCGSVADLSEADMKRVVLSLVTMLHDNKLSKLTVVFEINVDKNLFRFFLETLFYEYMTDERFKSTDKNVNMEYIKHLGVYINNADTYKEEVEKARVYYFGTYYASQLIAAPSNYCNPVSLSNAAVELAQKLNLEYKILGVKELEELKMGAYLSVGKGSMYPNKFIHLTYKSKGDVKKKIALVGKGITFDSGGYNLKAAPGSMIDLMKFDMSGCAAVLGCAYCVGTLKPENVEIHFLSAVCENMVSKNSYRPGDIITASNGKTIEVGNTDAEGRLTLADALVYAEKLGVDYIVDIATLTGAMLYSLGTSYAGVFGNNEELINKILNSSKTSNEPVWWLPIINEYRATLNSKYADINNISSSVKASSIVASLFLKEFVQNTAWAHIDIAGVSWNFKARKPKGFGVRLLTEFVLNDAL

Structure (SMILES) | inhibition
O=C(c1ccc2c(c1)OCO2)C1CCCN(C(=O)C2CCOCC2)C1 (stereo unspecified) | -3.38%
COCCCNC(NC(=O)c1ccc(Br)cc1)C(Cl)(Cl)Cl (stereo unspecified) | 0.25%
NC(=O)[C@@H]1CC2(CC(c3cccc(NC(=O)[C@H]4CCC(=O)N4)c3)=NO2)CN1C(=O)c1ccc(Cl)cc1 (stereo partly specified) | 11.6%
COc1ccccc1NC(=O)NCc1nc(-c2ccc(C(F)(F)F)cc2)no1 | 0.03%
COc1cc(OC)cc(C(=O)Nc2ccc([N+](=O)[O-])cn2)c1 | 1.24%
CN(C)c1ccc(C(=O)Nc2nnc(C3=COCCO3)o2)cc1 | 3.73%
C=CCOc1ccc(NC(=O)C2CC(=O)N(C(C)C)C2)cc1 (stereo unspecified) | 27.3%
CCOc1ccc(NC(=O)C2CC(=O)N(C(C)C)C2)cc1 (stereo unspecified) | 43.2%
CCOC(=O)c1c(C)n(C)c2ccc(OC(=O)c3ccc([N+](=O)[O-])cc3)cc12 | -6.49%
CCCc1cc(=O)[nH]c(Nc2ccc(Cl)cc2)n1 | 1.52%
COc1ccc(Cc2nnc(Nc3ccc(Cl)cc3)[nH]c2=O)cc1 | -7.25%
COc1ccc(NC(=O)C2CCC(C)(C(=O)O)C2(C)C)cc1 (stereo unspecified) | 14.3%
CC1(C(=O)O)CCC(C(=O)Nc2ccccc2)C1(C)C (stereo unspecified) | 1.51%
COc1cccc(NC(=O)c2ccc(NC(C)=O)cc2)c1 | 10.5%
COc1ccc2cc(CCNC(=O)C(C)C)c(=O)[nH]c2c1 | 9.03%
COc1ccc(NC(=O)CN2CCC(C)CC2)cc1 | 32.1%
CCCNC(=O)COC(=O)c1cc(SC)ccc1Cl | 6.08%
CSc1ccc(Cl)c(C(=O)NCc2ccco2)c1 | 14.1%
Cc1ccc(N=Cc2cc(C)n(C3CCCC3)c2C)cc1 | 3.83%
O=C(Nc1cc(F)cc(F)c1)c1ccc(NCCc2ccccc2)c([N+](=O)[O-])c1 | 5.14%
C=CCOC(=O)C1=C(C)Nc2[nH]c(=O)[nH]c(=O)c2C1c1ccccc1 (stereo unspecified) | 16.9%

Structure (SMILES) | inhibition
COc1ccc(Nc2nc3[nH]c(=O)cc(O)c3s2)cc1 | 23.2%
N#C/C(=C/c1cn(CC(=O)O)c2ccccc12)C(=O)Nc1ccccc1 | 10.1%
N#C/C(=C/c1cn(CC(=O)O)c2ccccc12)C(=O)NCc1ccccc1 | 21.3%
Cc1cc2cc(C)c3nnc(SCC(=O)Nc4ccc(S(=O)(=O)N5CCCCC5)cc4)n3c2cc1C | -1.16%
O=C(CCN1C(=O)c2ccccc2C1=O)Nc1cccc(S(=O)(=O)NC2=NCCC2)c1 | 22.4%
CCOc1ccc(NC(=O)c2ccc(NCC(=O)N3CCCCCC3)cc2)cc1 | -2.72%
COC(=O)c1ccc(C(=S)N2CCCCC2)cc1 | 3.47%
Cn1c(=O)c2c(nc(Br)n2Cc2ccccc2Cl)n(C)c1=O | 0.26%
Cc1ncc([N+](=O)[O-])n1Cc1ccccc1F | 10.8%
O=C(c1ccc([N+](=O)[O-])cc1)N1CCN(C(=O)c2ccco2)CC1 | 2.53%
O=C(c1ccco1)N1CCN(C(=O)c2ccccc2[N+](=O)[O-])CC1 | 4.98%
CC(=O)Nc1ccccc1NC(=O)C/C(C)=N/NC(=O)c1ccncc1 | 7.62%
N#C/C(=N\Nc1ccc(Cl)cc1)C(=O)c1ccsc1 | 4.01%
COc1cc(NC(=O)c2ccc3c(SCC(=O)O)c4c(nc3c2)CCCC4)cc(OC)c1OC | 8.1%
CCCCNC(=O)c1ccc2c(SCC(=O)O)c3c(nc2c1)CCCC3 | 45.8%
CC(C)CCNC(=O)c1ccc2c(SCC(=O)O)c3c(nc2c1)CCC3 | 7.01%
CCC(C)NC(=O)c1ccc2c(SCC(=O)O)c3c(nc2c1)CCCC3 (stereo unspecified) | 25.2%
O=C(Nc1ccc(Cl)cc1)c1cc(S(=O)(=O)N2CCOCC2)cs1 | 1.6%
Cc1ccc(C)c(S(=O)(=O)N2CCN(C(=O)c3cnccn3)CC2)c1 | 6.85%
CC1=NNC(=O)C1CC(=O)N/N=C/c1sccc1C (stereo unspecified) | 9.78%
CCCCCC(=O)N/N=C/c1ccccc1[N+](=O)[O-] | 36.9%

Structure (SMILES) | inhibition
CC1=NNC(=O)C1CCC(=O)N/N=C/c1c(Cl)cccc1Cl (stereo unspecified) | -1.12%
CC1=NNC(=O)C1CCC(=O)N/N=C/c1ccc(Cl)cc1Cl (stereo unspecified) | 11.1%
CC1=NNC(=O)C1CCC(=O)N/N=C/c1ccccc1 (stereo unspecified) | -4.86%
CC1=NNC(=O)C1CCC(=O)N/N=C/c1ccc(C)cc1 (stereo unspecified) | 5.32%
O=C1CC(CC(=O)N/N=C/c2ccccc2[N+](=O)[O-])=NN1 | 56.8%
O=C(Cc1c(F)cccc1Cl)Nc1cc(S(=O)(=O)N2CCCCC2)ccc1N1CCOCC1 | 10.3%
COc1cccc(Nc2cc(C)nc3nc(C)nn23)c1 | 1.55%
Cc1cc(C)c(NC(=O)CCCOC(=O)C2=COCCO2)c(C)c1 | 12.3%
O=C(NCc1ccco1)C(c1ccccc1)N(Cc1cccnc1)C(=O)Cn1nnc2ccccc21 (stereo unspecified) | 2.12%
CCOC(=O)N1CCC(NC(=O)c2cc(S(=O)(=O)N3CCOCC3)ccc2F)CC1 | -2.28%
O=C(Nc1ccc(F)c(F)c1)c1cnc(-c2ccccc2)nc1-c1ccccc1 | 6.48%
COc1ccccc1NC(=S)NCCc1c[nH]c2ccccc12 | 1.87%
CC1(C)CC2CC(C)(CN2Cc2c(O)ccc3ccccc23)C1 (stereo unspecified) | -1.68%
CC1C(=O)NN=C1C(=O)N/N=C/c1ccco1 (stereo unspecified) | 5.8%
O=C(CCC(=O)N/N=C/c1ccco1)N/N=C/c1ccco1 | 6.28%
COc1ccc(OC)c(NC(=O)CSc2nc3ccccc3cc2Cc2ccccc2)c1 | -12.8%
COc1ccc2cc(C)c3nnc(SCC(=O)Nc4cc(OC)c(OC)cc4C(=O)O)n3c2c1 | 3.81%
CCOC(=O)CC(=O)CSc1nc2ccc(OC)cc2cc1C | -7.77%
CCc1cc2cc(OC)ccc2nc1SCC(=O)NNC(=O)c1ccco1 | -4.39%
